# Source: PubChem (several laboratories)
# CF NFkB block = inhibitors of PAF-induced NF-kB signaling, primary screen, cell-based, GFP fluorescence, uHTS; AID 588850, 2011; KKLEB NF-kB-GFP reporter, GFP fluorescence overnight; inhibition, % at 5 µM; 360,000 tested, 0.86% active;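 active means at least 50% inhibition at 5 µM, scaled per plate between neutral and stimulator controls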;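 further: PAF is a Pseudomonas aeruginosa culture filtrate used as stimulus; plate controls were PAF-stimulated DMSO wells for no effect and unstimulated DMSO wells for full effect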
# Shn3 3UTR inh = reduction of Shn3 3'UTR firefly luciferase signal, primary screen, Schnurri-3 inhibitor project, cell-based, Clone20 osteoblasts, set 2; Clone20 osteoblast Shn3 3'UTR firefly luciferase, 24 h; inhibition, % at 12.5 µM; 360,000 tested, 0.52% active; AID 588674, 2011;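 active means mean inhibition of at least 75% with every replicate also reaching 75%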;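 further: 0% = median of neutral control wells and 100% = pilot-screen positive control compound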
# HIF-2a inh = HIF-2a reporter inhibitors, primary screen, luminescence, 786-0 RCC cells; inhibition, % at 18.8 µM; AID 624352, 2012; 786-0 RCC cells HIF-2a reporter, luciferase luminescence, overnight; 360,000 tested, 0.72% active;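 active means inhibition of the luminescence signal of 40% or more relative to plate controls, in a single-dose primary screen at 18.75 µM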
# KKLEB cytotox = cytotoxicity in KKLEB CF airway cells, primary screen, cytotoxicity control for CF NF-kB inhibitor project, cell-based, uHTS, fluorescence assay plates; KKLEB CF airway cells viability, ATPlite luminescence, overnight; stronger effect = lower value; cells stimulated with P. aeruginosa culture filtrate; activity change (cytotoxicity), % at 5 µM; 360,000 tested, 0.36% active; AID 602141, 2011;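 active means corrected activity change at or below -50% at 5 µM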
# MITF TRPM1 inh = inhibitors of MITF-dependent TRPM1 promoter reporter, primary screen, cell-based, SK-MEL-5, single point, luciferase | SK-MEL-5 TRPM1 promoter luciferase, 24 h | inhibition, % at 12.5 µM | 330,000 tested, 0.83% active;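 active means mean inhibition across replicates of 60% or more, whatever share of single replicates reaches that level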
# Peg3 promoter = Peg3 promoter-driven luciferase inhibitors, primary screen, cell-based, HeLa, luciferase luminescence | HeLa PEG-Prom luciferase reporter, overnight | inhibition, % at 20 µM | 360,000 tested, 1.7% active | AID 588405, 2011;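 active means inhibition of at least 50% at 20 µM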
# CF NFkB inh conf = inhibitors of PAF-induced NF-kB signaling, retest, confirmation, cell-based, GFP fluorescence, single concentration. 1,300 tested, 64% active. inhibition, % at 5 µM. KKLEB CF airway cells, overnight. shares compounds with CF NFkB block; in the data active means inhibition above about 40%;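 further: stimulus PAF is a Pseudomonas aeruginosa filtrate and not platelet activating factor; plate controls were DMSO wells with stimulus for no effect and unstimulated DMSO wells for full effect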
# * marks the source's active call; other numbers are inactive results; / = not tested or not shown. In the library only some 2.8% were active in any assay of this set; here they are far more common.
SMILES,CF NFkB block,Shn3 3UTR inh,HIF-2a inh,KKLEB cytotox,MITF TRPM1 inh,Peg3 promoter,CF NFkB inh conf
Cc1ccc(/C=N/NC(=O)c2n[nH]c3c2CCCC3)cc1,49,-54,-217,-11,/,-240,/
Cc1ccc(C)c(S(=O)(=O)N(C(=O)c2ccncc2)c2ccc(OC(=O)c3ccncc3)cc2)c1,69*,3,20,-9,-2,43,85*
CC(C)(CO)CNc1ccn2nccc2n1,53*,19,16,1,/,-2,60*
CCOC(=O)CNC(=O)COc1coc(CN2CCN(Cc3ccccc3)CC2)cc1=O,12,-8,-3,-6,-2,-5,/
O=C1N(c2ccccc2C(F)(F)F)O[C@]1(c1ccccc1)C1CCCCC1,54*,-1,22,6,8,65*,64*
Cc1cc(Br)cn2c(Cc3ccsc3)c(-c3ccco3)nc12,60*,-14,15,-18,/,7,-3
COc1ccc(CCNc2nc(-c3cccnc3)nc3ccccc23)cc1OC,58*,8,-17,-28,-12,49,16
COc1ccc(-c2cnc3c(NC=O)cc(-c4ccccc4OC)cn23)cc1OC,65*,14,-8,-34,/,44,91*
Cc1cccc(NC(=O)c2ccc([N+](=O)[O-])o2)n1,61*,61,-3,-25,22,14,8
CCCS(=O)(=O)NC(=O)C1(C)CCCN(C(=O)c2c(F)ccc(C)c2F)C1 (stereo not given),-23,12,2,9,/,2,/
COc1cc(OC)cc(-c2c(C#Cc3ccsc3)c3cc(-c4cccc5[nH]cc(C=O)c45)ccc3n2C)c1,73*,-10,-42,-14,8,54*,-33
COc1ccc2[nH]c3c(c2c1)CCN1C(=O)C(CC(=O)NCCC2=CCCCC2)C[C@H](C(=O)N2CCCCC2)[C@@]31CCc1ccccc1 (stereo not given in full),56*,4,2,-49,11,27,81*
COc1ccc(C(=O)N2CCCC(c3cc(C(=O)NCc4ccccc4)no3)C2)cc1 (stereo not given),-5,8,7,-7,/,8,/
CC(=O)c1c(O)cc2c3c1OC(C)(C)C1CCC(C)(CC31)O2 (stereo not given),74*,36,12,-24,/,44,66*
Cc1ccc(C(=O)COc2cc(O)c3c(=O)cc(-c4ccccc4)oc3c2)cc1,69*,19,20,-44,-4,9,43*
CCCC1O[C@@H]2C[C@H]3[C@@H]4CCC5=CC(=O)C=C[C@]5(C)[C@H]4[C@@H](O)C[C@]3(C)[C@]2(C(=O)CO)O1 (stereo not given in full),90*,7,28,22,-20,4,23
Cc1cccc(Nc2nc(-c3ccc(O)cc3O)cs2)n1,-54,-135,-348,9,-38,-292,/
Cc1ccccc1Cn1ccc(NC(=O)c2nn(C)cc2[N+](=O)[O-])n1,60*,4,2,-9,11,-62,-78
Cc1cccc(NC(=S)N/N=C/c2cccc([N+](=O)[O-])c2)c1,-1,-6,-42,9,-3,-6,/
c1ccc(Nc2ccccc2)cc1,-19,-4,15,10,4,2,/
COC(=O)N1C(=O)[C@](c2ccccc2)(C2CCCCC2)N1C(=O)OC,40,-4,26,8,21,42,/
CC(O)(c1cccnc1)c1nc(-c2ccc3c(c2)OCO3)cs1 (stereo not given),-3,-12,-29,4,/,-26,/
CCCCNC(=O)C1Cc2cc(S(=O)(=O)N3CCCC3)ccc2N1C(C)=O (stereo not given),4,-1,14,3,-4,-1,/
c1nc(N2CCOCC2)c2c3c(sc2n1)CCCC3,55*,17,24,-23,-7,13,70*
CC(=O)c1ccc(NC(=O)CSc2nnc(NC(=O)C3CC3)s2)cc1,-16,7,-14,7,2,-10,/
SMILES,CF NFkB block,Shn3 3UTR inh,HIF-2a inh,KKLEB cytotox,MITF TRPM1 inh,Peg3 promoter,CF NFkB inh conf
COc1cc2c(C(=O)N3CCN(C)CC3)c(C)n(-c3ccccc3)c2cc1Br,-2,8,-6,-11,-5,14,/
CCN1C(=O)CC(c2ccccc2)CC1=O,0,3,3,-4,-6,-11,/
CCC(NC(=O)CNC(=O)c1ccc2c(c1)OCO2)c1ccc(Br)cc1 (stereo not given),-16,28,13,-7,7,6,/
Cc1ccc(S(=O)(=O)N2[C@@H](c3ccc(C(C)(C)C)cc3)C(C(=O)O)=CC[C@H]2c2ccc(C(C)C)cc2)cc1,62*,18,16,12,9,21,53*
COc1ccc(S(=O)(=O)c2c(O)c3ccc(C(=O)Nc4ccccc4Cl)cc3[nH]c2=O)cc1,76*,-8,5,-19,9,6,69*
COc1cccc(N2CCN(c3nc(-c4ccccc4C)cc(=O)[nH]3)CC2)c1,67*,-85,-53,-6,-3,104*,39
NS(=O)(=O)c1ccc(CCNC(=O)c2cc3ccccc3oc2=O)cc1,8,-28,11,12,-23,-3,/
CC1CCN(S(=O)(=O)c2ccc3c(c2)N(CC(=O)N(C)Cc2ccco2)C(=O)CO3)CC1,-6,15,9,10,-3,5,/
COC(=O)N1C(=O)[C@@](c2ccccc2)(C(C)C)N1C(=O)OC,58*,17,11,6,3,29,51*
O=[N+]([O-])c1ccc(O)c(C2CCCCC2)c1,64*,-2,10,-19,3,39,93*
COc1ccc(S(=O)(=O)N2c3ccc(F)cc3CCC2C)cc1 (stereo not given),50*,-14,20,-5,41,8,83*
CC1CCc2c(sc3ncnc(N4CCOCC4)c23)C1 (stereo not given),66*,-9,20,-30,-4,17,63*
CCOc1ccc(NC(=O)[C@H](Cc2ccccc2)NC(=O)C2CCNCC2)cc1,11,-8,3,5,-8,0,/
CCOc1ccccc1C(=O)N/N=C/c1coc2ccc(C)cc2c1=O,71*,0,23,-31,12,7,13
